Assay outcomes: PubChem BioAssay, Broad Institute
Not all results are given here.
aSyn UTR act: Activators working through SNCA 5'UTR binding (MLPCN) | alpha-synuclein 5'UTR reporter, activators screen | activity score, % (tested at 7.5 µM), hits read low | 300,000 tested, 7.1% active; in the data active means activity score below about -60%
Active calls of the source: *.

SMILES	aSyn UTR act
N#C/C(=C\c1ccc(OCc2ccc(F)cc2)cc1)C(=O)Nc1cccc(C(=O)O)c1	-107.6*
O=C(CSc1ccc(-c2ccccn2)nn1)c1ccccc1	-97.1*
COc1ccc(/C(N)=N/OC(=O)c2ccc(Br)o2)cc1	-154.5*
O=C(Nc1ccc(-c2nc3c(ccc4ccccc43)o2)cc1)c1ccco1	-164.8*
CC(=O)N1CCN(c2ccc(NC(=O)c3ccc(Cl)c([N+](=O)[O-])c3)cc2)CC1	-70.4*
CC(C)N1C(=O)CN(C2CCCCCC2)C(=O)C1c1ccccc1F (stereo unspecified)	-140.3*
CCCCc1ccc(NC(=O)C2CCCO2)cc1 (stereo unspecified)	-97.0*
CC(=O)Nc1ccc(S(=O)(=O)N/N=C/c2ccc(C)s2)cc1	-136.6*
Cc1ccc2c(c1C)NC(=O)CC(c1ccccc1O)=N2	-83.1*
Nc1cc(=O)[nH]c(SCCSc2ccccc2F)n1	67.4
O=C(c1cc(-c2ccc(Br)cc2)on1)N1CCCC1	-109.4*
O=C(Nc1ccc(Br)cc1)c1ccc2ncsc2c1	-127.9*
N#C/C(=N\Nc1ccc(Cl)cc1)C(=N)N1CCCCCC1	-133.4*
CCOc1ccc(-c2ccc(SCc3ccccn3)nn2)cc1	-131.9*
CC1CCCCN1C(=O)CSc1nc2ccsc2c(=O)n1Cc1ccccn1 (stereo unspecified)	-119.5*
C/C(=N\NC(=O)c1cc(C2CC2)nc2ccccc12)c1ccc(O)cc1O	73.7
COc1cc(/C=C(\C#N)C(=O)N2CCOCC2)ccc1OCc1ccccc1	-120.4*
CN(C)c1ccc(NC(=O)CN2CCc3ccccc3C2)cc1	-78.7*
Cc1ccc(O)c(NC(=O)c2noc(C(C)C)c2[N+](=O)[O-])c1	-86.3*
COc1ccc(OCc2cc(C(=O)NCC3CCOCC3)no2)c(Cl)c1	-140.1*
O=C(CSc1nnc(-c2ccc(Cl)cc2)o1)N1CCOCC1	-153.6*
CCOC(=O)N/N=C/c1cn(Cc2ccc(Cl)cc2)c2ccccc12	69.7
C=C1C(=O)C=C[C@]2(C)C[C@@H]3OC(=O)[C@](C)(O)[C@H]3C[C@@H]12	-526.8*
N#C/C(=N\Nc1ccc(F)cc1)C(=N)N1CCCCC1	-111.0*
O=C(/C=C/c1cccnc1)c1ccc(NC(=O)c2cccc(Br)c2)cc1	-103.2*
SMILES	aSyn UTR act
COc1ccc(OC)c(-c2csc(NC(=O)c3ccc(F)cc3)n2)c1	-201.7*
CCOc1cccc2sc(N(CCCN(C)C)C(=O)c3ccc(S(=O)(=O)N(CC)Cc4ccccc4)cc3)nc12	70.8
Cc1ccc(NC(=O)c2ccccc2Cl)c(Cl)c1	-83.3*
CCc1cc(C(=O)O)c(NC(=O)/C=C/c2ccc(OC)cc2)s1	-119.4*
O=C(Nc1nc2c(ccc3ccccc32)s1)c1ccco1	-293.2*
Cc1ccccc1NC(=O)N1CCc2ccccc2C1	-79.8*
O=C(NC1CC1)c1cc2c(s1)-c1ccccc1OC2	-82.4*
Brc1ccc(CNc2ccc3ncccc3c2)cc1	-193.7*
CCCCc1nnc(NC(=O)c2oc3ccccc3c2C)s1	-96.0*
Cc1c(C(N)=O)sc2nc(-c3ccccc3)cn12	-104.6*
O/N=C/c1cc(Br)ccc1OCc1ccc(F)cc1	-78.6*
COC(=O)C1C(=O)C=C(Nc2ccc(F)cc2F)CC1c1ccccc1 (stereo unspecified)	-113.5*
Cn1c(CNc2ccccc2O)nc2ccccc21	-153.9*
O=C(N/N=C/c1c[nH]c2ccccc12)c1sc2ccccc2c1Cl	-68.8*
CCC(C)N(CC(=O)Nc1cccc(C)c1C)C(=O)CCl (stereo unspecified)	-88.3*
COC(=O)c1sc(Nc2ccccc2)nc1C	-156.7*
COc1cc(OC)c(C(=O)Nc2ccc3ccccc3c2)cc1OC	-232.1*
COc1cc(/C=C2/C(=N)N3OC(C)=CC3=NC2=O)ccc1OCCOc1ccc(C)cc1	-75.3*
CCN(CC)c1ccc(C(=O)Nc2cccc(F)c2)cc1	-77.1*
COc1ccc(C(=O)Nc2nc3ccccc3[nH]2)cc1	70.7
Cc1ccnc(NC(=O)c2ccc(S(=O)(=O)N3CCCCCC3)cc2)c1	-119.1*
C/C(=N\NC(=O)c1nnn(-c2nonc2N)c1C)c1ccc(OCc2ccccc2)cc1	-66.8*
CC(C(Sc1ccccc1N)c1ccccc1)[N+](=O)[O-] (stereo unspecified)	-82.8*
S=c1nc(-c2ccccc2)[nH]n1-c1ccccc1	-142.7*
O=C(Nc1ccc(OC(F)(F)F)cc1)c1ccc2nc[nH]c2c1	-64.3*
SMILES	aSyn UTR act
CC(=O)Nc1ccccc1C(=O)C(=O)Nc1ccc(F)c(Cl)c1	-123.1*
CCCCC[n+]1ccn(C2=C([O-])c3ccccc3C(=O)/C2=N\S(=O)(=O)c2ccc(Cl)cc2)c1	47.8
NC(=S)N/N=C/c1ccc2c(c1)OCCO2	-76.0*
O=C(COn1nnc2ccccc21)NCC1CCCCC1	-78.1*
CC1CCN(c2nc(/C=C/c3ccccc3)nc3ccccc23)CC1	-87.4*
Clc1ccc(OCc2nc(-c3ccncc3)no2)c(Br)c1	-118.8*
CC(C)Oc1ccc(C(=O)Nc2ncn[nH]2)cc1	-65.0*
C=CC[n+]1c(/C=C2\C=Cc3cc(C)ccc3N2CC)ccc2ccccc21	67.2
COc1cccc(/C=N/Nc2cc(N3CCOCC3)ncn2)c1O	72.2
CCOc1cc(/C=C2\N=C(C)OC2=O)cc(Br)c1OCC(=O)OC	-64.0*
CSCCNC(=O)c1ccc2nc(C3CCCCC3)oc2c1	-66.5*
Oc1ccc(NC(=S)N=Nc2c(O)[nH]c3ccccc23)cc1	-130.7*
NCCCn1c(C(=O)c2cc(Cl)c(N)c(Cl)c2)c2ccc([N+](=O)[O-])cc2[n+]1[O-]	100.5
CCCCN1/C(=C/c2ccc3ccccc3[n+]2CC)Sc2ccccc21	80.2
CC(/C=N/NC(=O)Cc1cccs1)=C\c1ccccc1	-155.6*
CC(C)(C)c1ccc(OCC(=O)Nc2ccc(-c3nc4cccnc4o3)cc2)cc1	-134.8*
CCCCSc1ccc2nc(-c3ccc(C#N)cc3)cn2c1	-127.8*
O=C(Nc1ccc(-c2nc3ccccc3s2)c(O)c1)C1=COCCO1	-79.8*
N#Cc1cc(C#N)c(N2CCN(c3cccc(Cl)n3)CC2)nc1N	-85.5*
Nc1ncc(Br)cc1N=Cc1ccccc1	-197.2*
COc1c(OC(C)=O)ccc(/C=C/c2ccc3cccc(OCc4ccccc4)c3n2)c1[N+](=O)[O-]	-128.8*
COc1ccc(NC(=S)N2CCc3ccccc32)cc1OC	-82.5*
CCOC(=O)c1sc(NNC(=O)c2ccc(F)cc2)nc1C	-76.1*
COc1cccc(/C=C/c2ccccn2)c1O	-97.9*
Cc1ccc(N2CCN(c3ccc(NCc4nc5ccccc5n4C)cc3)CC2)cc1	-89.4*
SMILES	aSyn UTR act
CN1/C(=C\C=C2/C(=O)Oc3ccccc3C2=O)C(C)(C)c2ccccc21	-123.3*
CCc1nnc(NC(=O)c2ccc3c(c2)C(=O)N(C(C)(C)C)C3=O)s1	-145.0*
COc1cc(/C=N/NC(=O)c2ccccn2)cc2c1OCO2	-95.4*
C/C(=N\NC(=O)c1ccc2c(c1)OCO2)c1ccc2c(c1)OCO2	-83.4*
O=C1NC(=O)/C(=C\c2ccc(O)cc2O)S1	-77.4*
Cc1ccc(NC(=O)c2cc(C)n(-c3cccc(C)c3)c2C)cc1	-61.9*
COc1ccc(NC(=O)c2cccc(OC(F)F)c2)cc1Cl	-196.7*
COc1cc(OC)c(OC)cc1/C=C/c1cc(C(F)(F)F)[nH]c(=O)n1	-121.1*
Cc1ccc(N2C(=O)NC3(CCCCC3)C2=O)cc1	-64.0*
Cc1c(C(=O)NCC(C)C)sc2nc(-c3ccc(F)cc3)cn12	-127.8*
O=C(c1csc(Nc2ccccc2Cl)n1)N1CCCC1	-117.3*
